# Results reported in PubChem BioAssay.
# Values joined by “and” are separate entries in the source; they are usually repeats but may differ in a detail not shown here. Equal entries are not always repeated. Active and inactive are the calls of the source. Rule as the data show it, unless noted: active = inhibition above about 25%; inactive = the rest.
# How the values were obtained:
# [1] = target: Nuclear receptor coactivator 3 (Homo sapiens) (UniProt Q9Y6Q9); assay: SRC3 coactivator transcriptional activity inhibitors, confirmation, cell-based, luminescence, quadruplicate (AID 588792;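 active = mean inhibition over 43.08%, the solvent-only control mean plus 3 SD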;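 also: 0% = DMSO treated cells and 100% = gossypol at 36 µM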); details: HEK293 GAL4-SRC3 luciferase reporter, at 3.6 µM, stronger effect = higher value
# [2] = test system: transactivating tegument protein VP16 (Human herpesvirus 1), Gal4-VP16 luciferase reporter; assay: VP16 transactivation inhibitors, counter-screen for SRC3 inhibitor project, cell-based, luminescence, high throughput (AID 588794; in the data active = inhibition above about 30%); details: mammalian cells, VP16-driven luciferase reporter luminescence; at 3.6 µM; stronger effect = higher value
# [3] = target: Nuclear receptor coactivator 1 (Homo sapiens) (UniProt Q15788); assay: SRC1 coactivator transcriptional activity inhibitors, confirmation, cell-based, luminescence, quadruplicate (AID 588820;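 active = mean inhibition above 46.68%, the untreated control wells mean plus 3 SD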;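 also: 0% = DMSO wells and 100% = gossypol 36 µM treated wells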); details: HEK293 GAL4-SRC1 luciferase reporter, at 3.6 µM, stronger effect = higher value
# [4] = VP16 transactivation inhibitors, counter-screen for SRC1 inhibitor project, cell-based, luminescence, high throughput (AID 588824); details: cell-based VP16 transactivation luciferase luminescence; at 3.6 µM; stronger effect = higher value
# [5] = test system: transactivating tegument protein VP16 (Human herpesvirus 1); assay: VP16 transactivation reporter inhibitors, counter-screen for SRC2 inhibitor project, cell-based, luminescence, single concentration (AID 652007; in the data active = inhibition above about 36%); details: cell-based VP16 transactivation luciferase reporter, at 8.9 µM, stronger effect = higher value
# [6] = target: Nuclear receptor coactivator 2 (Homo sapiens) (UniProt Q15596); assay: SRC2 coactivator transcriptional activity inhibitors, confirmation, cell-based, luminescence, HEK293, triplicate (AID 652008;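 active = mean inhibition above 46.5%, the solvent-only control mean plus 3 SD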;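 also: 0% = DMSO-treated cells and 100% = Gossypol at 36 µM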); details: HEK293 GAL4-SRC2 luciferase reporter, at 8.9 µM, stronger effect = higher value
# [7] = target: Nuclear receptor subfamily 5 group A member 2 (Homo sapiens) (UniProt O00482); assay: LRH-1 (NR5A2) inverse agonists, retest, confirmation, cell-based, luminescence (AID 651613; in the data active = inhibition above about 42%;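 also: HEK293T cells co-transfected with LRH-1 and StAR promoter luciferase reporter; 0% = vehicle wells and 100% = parental cells lacking receptor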); details: cell-based LRH-1 luciferase reporter, inverse agonism; at 3.6 µM; stronger effect = higher value
# [8] = target: Steroidogenic factor 1 (Homo sapiens) (UniProt Q13285); assay: SF1 (NR5A1) inverse agonists, counter-screen for LRH-1 inverse agonist project, cell-based, luminescence, high throughput (AID 651614; in the data active = inhibition above about 44%;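 also: cells cotransfected with StAR promoter reporter and SF1 expression vector; 0% = vehicle on cells with receptor and 100% = vehicle on cells lacking receptor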); details: cell-based SF1 luciferase reporter, at 3.6 µM, stronger effect = higher value
# Chain of Nuclear receptor coactivator 1 (Homo sapiens) (Q15788 whole entry, looked up, the tested form may be a part): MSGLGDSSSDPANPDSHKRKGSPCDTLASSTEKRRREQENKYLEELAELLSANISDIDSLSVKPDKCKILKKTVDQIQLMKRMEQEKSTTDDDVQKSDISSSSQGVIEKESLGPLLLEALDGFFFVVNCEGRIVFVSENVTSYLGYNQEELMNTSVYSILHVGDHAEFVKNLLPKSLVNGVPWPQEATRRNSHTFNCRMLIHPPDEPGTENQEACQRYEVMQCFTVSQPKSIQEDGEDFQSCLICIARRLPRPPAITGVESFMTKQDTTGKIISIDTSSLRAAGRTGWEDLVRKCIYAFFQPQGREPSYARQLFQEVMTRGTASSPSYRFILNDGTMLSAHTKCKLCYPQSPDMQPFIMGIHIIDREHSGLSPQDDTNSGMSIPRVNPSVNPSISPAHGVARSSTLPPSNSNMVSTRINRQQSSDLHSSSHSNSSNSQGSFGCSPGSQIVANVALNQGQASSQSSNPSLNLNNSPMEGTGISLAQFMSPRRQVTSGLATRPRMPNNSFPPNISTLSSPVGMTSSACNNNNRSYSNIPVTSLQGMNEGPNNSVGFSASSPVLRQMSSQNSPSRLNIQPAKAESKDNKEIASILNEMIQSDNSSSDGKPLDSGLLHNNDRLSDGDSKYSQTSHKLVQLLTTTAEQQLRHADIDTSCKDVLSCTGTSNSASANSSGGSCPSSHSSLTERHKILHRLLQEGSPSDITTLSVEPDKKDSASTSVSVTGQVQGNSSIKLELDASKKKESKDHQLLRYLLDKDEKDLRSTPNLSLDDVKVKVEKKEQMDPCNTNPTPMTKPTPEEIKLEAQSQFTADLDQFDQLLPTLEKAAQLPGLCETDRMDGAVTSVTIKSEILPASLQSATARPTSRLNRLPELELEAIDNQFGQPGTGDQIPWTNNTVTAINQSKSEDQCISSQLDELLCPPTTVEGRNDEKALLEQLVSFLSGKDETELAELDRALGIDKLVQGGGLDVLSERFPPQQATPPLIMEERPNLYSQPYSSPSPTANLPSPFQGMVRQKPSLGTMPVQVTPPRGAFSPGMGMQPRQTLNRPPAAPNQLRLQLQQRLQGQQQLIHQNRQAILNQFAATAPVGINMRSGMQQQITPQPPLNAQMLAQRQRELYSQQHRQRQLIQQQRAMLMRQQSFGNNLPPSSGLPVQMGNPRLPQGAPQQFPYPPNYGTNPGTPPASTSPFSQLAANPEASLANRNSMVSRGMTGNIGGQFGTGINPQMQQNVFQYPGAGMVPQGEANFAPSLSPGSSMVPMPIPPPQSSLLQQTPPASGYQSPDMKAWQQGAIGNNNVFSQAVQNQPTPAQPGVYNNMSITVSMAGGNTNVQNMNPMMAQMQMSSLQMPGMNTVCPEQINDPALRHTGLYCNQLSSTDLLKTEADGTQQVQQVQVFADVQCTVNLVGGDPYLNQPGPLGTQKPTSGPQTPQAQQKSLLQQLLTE
# Chain of Nuclear receptor coactivator 2 (Homo sapiens) (Q15596 whole entry, looked up, the tested form may be a part): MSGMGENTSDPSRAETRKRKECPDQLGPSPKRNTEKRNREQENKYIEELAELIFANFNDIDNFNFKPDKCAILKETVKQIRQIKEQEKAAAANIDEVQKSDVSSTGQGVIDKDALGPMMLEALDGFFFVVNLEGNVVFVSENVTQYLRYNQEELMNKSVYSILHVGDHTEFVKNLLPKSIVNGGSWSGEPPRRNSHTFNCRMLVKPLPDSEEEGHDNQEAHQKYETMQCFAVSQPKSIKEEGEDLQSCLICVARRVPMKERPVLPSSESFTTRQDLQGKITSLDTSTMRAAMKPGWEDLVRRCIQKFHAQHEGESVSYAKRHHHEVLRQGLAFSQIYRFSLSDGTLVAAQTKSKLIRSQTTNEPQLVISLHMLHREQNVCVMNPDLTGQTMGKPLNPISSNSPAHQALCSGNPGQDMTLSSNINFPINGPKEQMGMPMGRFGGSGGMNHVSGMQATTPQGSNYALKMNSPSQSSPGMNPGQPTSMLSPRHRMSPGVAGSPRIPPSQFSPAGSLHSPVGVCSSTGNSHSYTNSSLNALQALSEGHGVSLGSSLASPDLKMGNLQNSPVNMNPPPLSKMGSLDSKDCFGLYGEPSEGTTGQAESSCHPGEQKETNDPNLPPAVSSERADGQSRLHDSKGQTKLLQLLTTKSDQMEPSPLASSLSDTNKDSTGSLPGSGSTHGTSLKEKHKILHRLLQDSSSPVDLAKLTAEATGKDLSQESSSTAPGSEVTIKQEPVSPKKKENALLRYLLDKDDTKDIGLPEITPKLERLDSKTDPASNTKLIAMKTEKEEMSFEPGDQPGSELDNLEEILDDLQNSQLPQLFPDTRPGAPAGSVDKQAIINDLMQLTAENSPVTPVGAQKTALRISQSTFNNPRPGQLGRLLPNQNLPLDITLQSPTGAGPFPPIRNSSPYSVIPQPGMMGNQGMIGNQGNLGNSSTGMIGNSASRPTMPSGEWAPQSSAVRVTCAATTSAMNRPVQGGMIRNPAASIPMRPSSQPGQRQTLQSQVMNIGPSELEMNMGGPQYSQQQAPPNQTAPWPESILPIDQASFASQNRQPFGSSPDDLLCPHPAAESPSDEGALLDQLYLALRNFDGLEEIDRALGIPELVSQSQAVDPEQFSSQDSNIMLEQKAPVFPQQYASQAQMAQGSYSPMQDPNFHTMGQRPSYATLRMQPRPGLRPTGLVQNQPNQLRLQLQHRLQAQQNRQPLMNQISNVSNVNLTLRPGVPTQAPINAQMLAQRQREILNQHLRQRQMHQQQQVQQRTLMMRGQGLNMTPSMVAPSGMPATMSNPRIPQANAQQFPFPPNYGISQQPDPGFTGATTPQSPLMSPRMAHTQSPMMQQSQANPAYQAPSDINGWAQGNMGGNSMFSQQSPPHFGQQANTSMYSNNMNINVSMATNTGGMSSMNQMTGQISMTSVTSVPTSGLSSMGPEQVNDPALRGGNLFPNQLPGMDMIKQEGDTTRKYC
# Chain of Nuclear receptor coactivator 3 (Homo sapiens) (Q9Y6Q9 whole entry, looked up, the tested form may be a part): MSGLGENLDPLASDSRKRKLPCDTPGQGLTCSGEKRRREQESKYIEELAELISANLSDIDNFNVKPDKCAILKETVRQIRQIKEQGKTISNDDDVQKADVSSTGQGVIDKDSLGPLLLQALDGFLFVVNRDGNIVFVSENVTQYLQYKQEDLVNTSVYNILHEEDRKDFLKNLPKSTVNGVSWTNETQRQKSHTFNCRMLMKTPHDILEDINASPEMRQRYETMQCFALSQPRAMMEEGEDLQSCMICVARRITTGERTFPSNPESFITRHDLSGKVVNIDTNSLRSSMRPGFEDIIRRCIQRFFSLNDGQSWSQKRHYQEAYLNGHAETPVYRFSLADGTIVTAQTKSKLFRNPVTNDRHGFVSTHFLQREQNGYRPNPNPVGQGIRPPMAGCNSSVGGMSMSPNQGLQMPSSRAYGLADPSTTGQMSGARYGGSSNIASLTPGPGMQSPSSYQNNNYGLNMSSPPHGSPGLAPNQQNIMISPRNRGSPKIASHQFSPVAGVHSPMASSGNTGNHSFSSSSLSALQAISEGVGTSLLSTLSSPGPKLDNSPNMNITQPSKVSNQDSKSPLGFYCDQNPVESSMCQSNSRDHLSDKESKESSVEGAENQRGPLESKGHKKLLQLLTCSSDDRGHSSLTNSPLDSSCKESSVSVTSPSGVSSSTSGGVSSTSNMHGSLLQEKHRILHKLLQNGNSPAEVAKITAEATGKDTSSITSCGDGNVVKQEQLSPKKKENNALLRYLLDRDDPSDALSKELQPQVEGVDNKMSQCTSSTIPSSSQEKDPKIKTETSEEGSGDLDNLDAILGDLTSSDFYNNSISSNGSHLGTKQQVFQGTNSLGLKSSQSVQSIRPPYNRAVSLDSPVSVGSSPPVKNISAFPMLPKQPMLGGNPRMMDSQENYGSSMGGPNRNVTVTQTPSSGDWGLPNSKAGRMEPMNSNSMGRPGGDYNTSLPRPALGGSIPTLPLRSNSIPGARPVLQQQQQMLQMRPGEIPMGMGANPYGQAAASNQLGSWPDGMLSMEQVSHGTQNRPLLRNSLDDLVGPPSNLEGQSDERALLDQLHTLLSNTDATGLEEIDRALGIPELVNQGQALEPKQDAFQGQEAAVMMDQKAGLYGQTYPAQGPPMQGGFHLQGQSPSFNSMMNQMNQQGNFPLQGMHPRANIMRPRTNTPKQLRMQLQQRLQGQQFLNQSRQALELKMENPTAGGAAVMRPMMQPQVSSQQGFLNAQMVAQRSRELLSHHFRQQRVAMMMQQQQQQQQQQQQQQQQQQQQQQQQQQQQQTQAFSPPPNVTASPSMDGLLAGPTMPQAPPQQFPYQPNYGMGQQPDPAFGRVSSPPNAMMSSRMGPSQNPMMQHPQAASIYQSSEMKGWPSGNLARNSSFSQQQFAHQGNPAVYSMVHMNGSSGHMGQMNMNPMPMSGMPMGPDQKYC
# Chain of Nuclear receptor subfamily 5 group A member 2 (Homo sapiens) (O00482 whole entry, looked up): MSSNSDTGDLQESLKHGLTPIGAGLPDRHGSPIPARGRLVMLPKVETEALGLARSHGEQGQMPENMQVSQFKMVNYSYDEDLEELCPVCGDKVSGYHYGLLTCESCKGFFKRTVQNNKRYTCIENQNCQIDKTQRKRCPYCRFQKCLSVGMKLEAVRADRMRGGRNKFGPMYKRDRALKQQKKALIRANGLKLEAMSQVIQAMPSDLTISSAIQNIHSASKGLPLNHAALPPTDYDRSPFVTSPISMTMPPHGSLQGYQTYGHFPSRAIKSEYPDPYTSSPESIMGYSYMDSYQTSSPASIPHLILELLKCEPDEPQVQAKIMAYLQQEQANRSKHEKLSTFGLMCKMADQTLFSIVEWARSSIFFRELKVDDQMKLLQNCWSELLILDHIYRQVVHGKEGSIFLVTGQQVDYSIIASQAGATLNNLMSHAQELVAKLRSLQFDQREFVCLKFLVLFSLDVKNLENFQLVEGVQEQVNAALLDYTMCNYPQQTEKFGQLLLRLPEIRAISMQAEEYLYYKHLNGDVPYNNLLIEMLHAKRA
SMILES,inhibition [1],inhibition [2],inhibition [3],inhibition [4],inhibition [5],inhibition [6],inhibition [7],inhibition [8]
Cc1cc(Sc2nnc(/N=C/N(C)C)s2)c2ccccc2n1,9.12% (inactive),40.5% (active),2.4% (inactive),33.8% (active),-8.53% (inactive),24.6% (inactive),,
CC1CCc2nc(NC(=O)C3COc4ccccc4O3)sc2C1 (configuration not stated),9.01% (inactive),-11.5% (inactive),-134% (inactive),-51.9% (inactive),-16.9% (inactive),36.4% (inactive),,
NC(=O)c1sc2nc3c(c(-c4cccs4)c2c1N)CCCCC3,83.3% (active),58.4% (active),77.6% (active),65% (active),7.38% (inactive),60.3% (active),,
CNc1ncnc(Sc2nc(N)nc3nc[nH]c23)c1[N+](=O)[O-],47.1% (active),20.2% (inactive),26.8% (inactive),14.4% (inactive),,,52.6% (active),25.1% (inactive)
O=C(N/N=C/c1cc(Br)ccc1O)C(c1ccncc1)N1CCOCC1 (configuration not stated),19.3% (inactive),20.1% (inactive),19.4% (inactive),10.6% (inactive),11.5% (inactive),10.1% (inactive),,
C[C@H]1O[C@@H](O[C@H]2[C@@H](O)C[C@H](O[C@H]3[C@@H](O)C[C@H](O[C@H]4CC[C@@]5(C)[C@H](CC[C@@H]6[C@@H]5C[C@@H](O)[C@]5(C)[C@@H](C7=CC(=O)OC7)CC[C@]65O)C4)O[C@@H]3C)O[C@@H]2C)C[C@H](O)[C@@H]1O,96.8% (active),88.6% (active),80.6% (active),87.5% (active),70.2% (active),55.2% (active),110% (active),97.7% (active)
Cc1ccc(C(=O)CN2C(=O)c3ccccc3S2(=O)=O)cc1,31.6% (inactive),48.8% (active),-23.7% (inactive),41.4% (active),65% (active),61.9% (active),,
CN(Cc1nccs1)C(=O)c1cc(COc2cccc3cnccc23)on1,27.5% (inactive),36.1% (active),19.8% (inactive),34.7% (active),16.6% (inactive),51.8% (active),,
Cc1cc(NC(c2ccc(Cl)cc2)c2ccc3cccnc3c2O)no1 (configuration not stated),54% (active),42% (active),28.2% (inactive),58.8% (active),-9.15% (inactive),17.6% (inactive),,
Cc1ccc(/C=C2\SC(=S)N(CCCC(=O)NNC(=O)c3ccccc3O)C2=O)cc1,73.3% (active),53.6% (active),74.7% (active),58.3% (active),92.8% (active),95.4% (active),,
C=C1C(=O)O[C@H]2C[C@H]1[C@@H](OC(C)=O)C/C(C)=C/CC/C(C)=C\CC[C@]2(C)O,43.6% (active),57.6% (active),37% (inactive),49.1% (active),34.3% (inactive),28.4% (inactive),,
c1ccc(CNc2ncnc3ccccc23)cc1,47% (active),44.9% (active),17.6% (inactive) and 34.3% (inactive),34.9% (active) and 44% (active),14% (inactive),48.8% (active),,
COCCn1c(C)cc(C(=O)COC(=O)c2cccc(O)c2)c1C,2.54% (inactive),0.92% (inactive),-62.8% (inactive),-32.7% (inactive),37.3% (active),51.1% (active),,
OCCN1CCN(c2ncnc3ccc(Br)cc23)CC1,68.8% (active),41.1% (active),65.8% (active),44.5% (active),2.48% (inactive),36% (inactive),,
C=CCn1c(C)cc(C2=NNC(=NC(C)(C)C)SC2)c1C,28.8% (inactive),33.7% (active),-25.9% (inactive),-16.9% (inactive),17.8% (inactive),63% (active),,
c1csc(C2=Nn3c(nnc3-c3ccncc3)SC2)c1,72.9% (active),58.1% (active),67.9% (active),50.8% (active),29.6% (inactive),62.6% (active),,
COc1cc2ccccc2ccc1=NO,60.1% (active),38% (active),56.5% (active),32.9% (active),19.7% (inactive),59.6% (active),,
CCc1c(C#N)sc(C(N)=O)c1CC,27.8% (inactive),20.5% (inactive),20.6% (inactive),13.2% (inactive),8.1% (inactive),25.6% (inactive),,
CCN(c1ccc(OC)cc1)c1ncnc2nc[nH]c12,66.8% (active),45.6% (active),67.2% (active),48.6% (active),-3.42% (inactive),45.7% (inactive),,
CC(C)(C)c1ccc(C(=O)NCCOc2ccccc2F)cc1,10.1% (inactive),-2.97% (inactive),-61% (inactive),-47.6% (inactive),-20.4% (inactive),47.8% (active),,

SMILES,inhibition [1],inhibition [2],inhibition [3],inhibition [4],inhibition [5],inhibition [6],inhibition [7],inhibition [8]
CC1=C(C(=O)OCc2ccc3c(c2)OCO3)C(c2ccc(O)c([N+](=O)[O-])c2)NC(=O)N1 (configuration not stated),60% (active),37.2% (active),58.6% (active),35.7% (active),20.7% (inactive),33.6% (inactive),,
CCOC(=O)c1cccc(NS(=O)(=O)c2ccc(NC(C)=O)cc2)c1,43.5% (active),35.8% (active),40.5% (inactive),26.5% (active),-6.82% (inactive),40.8% (inactive),,
c1csc(CNc2ncnc3ccc(-c4ccoc4)cc23)c1,62.6% (active),41.1% (active),34.6% (inactive),37% (active),5.65% (inactive),37.1% (inactive),,
COc1ccccc1-c1cc2nc(-c3ccccc3)cc(N3CCN(C(=O)c4ccco4)CC3)n2n1,30.4% (inactive),48.6% (active),17.6% (inactive),25.1% (inactive),62.7% (active),60.3% (active),,
O=C1NC(=S)N/C1=C/c1cccnc1,39.1% (inactive),32% (active),44.9% (inactive),31.8% (active),-3.45% (inactive),43.8% (inactive),,
CCCCCN1C=CC(=C2C(=O)c3ccccc3C2=O)C=C1,44.2% (active),31.3% (active),-55.8% (inactive),15.5% (inactive),55.1% (active),77.3% (active),,
CC1(Cc2ccc(F)cc2)C(=O)Nc2ccc(-c3cccnc3)cc21 (configuration not stated),50.6% (active),35.4% (active),48.7% (active),35.3% (active),10.2% (inactive),36.8% (inactive),,
CCCN(CC(=O)Nc1ccccc1C)C(=O)CCl,74.9% (active),48.1% (active),48.8% (active),53.4% (active),65.6% (active),75.8% (active),,
CC(C)(C)c1ccc(Oc2ccc(NC(=O)c3ccccc3C(=O)O)cn2)cc1,4.23% (inactive),10.3% (inactive),2.66% (inactive),7.37% (inactive),39.5% (active),62.4% (active),,
CN(C)c1ccc(/C=C/c2nc3ccccc3s2)cc1,30.4% (inactive),28.4% (inactive),18.7% (inactive),12.9% (inactive),77.1% (active),84% (active),,
CS(=O)(=O)Nc1ccc(-c2cnc3cccnn23)cc1,67.9% (active),41.6% (active),57.5% (active),51.7% (active),-12.1% (inactive),45.8% (inactive),,
CC(=O)OC1CC2C(C)(C)C(=O)C=CC2(C)C2CCC3(C)C(c4ccoc4)OC(=O)C4OC43C12C (configuration not stated),49.5% (active),41.8% (active),25.9% (inactive),56.1% (active),43.9% (active),6.63% (inactive),,
C=C1C(=O)[C@@]23[C@H](O)C[C@@H]4C(C)(C)CC[C@H](O)[C@@]4(C)[C@@H]2CC[C@@H]1[C@H]3O,28.5% (inactive),49.6% (active),-18% (inactive),46.2% (active),33.9% (inactive),66.4% (active),,
Cc1csc(SCC(=O)Nc2cccc3nsnc23)n1,66.3% (active),35.1% (active),57.9% (active),37.7% (active),-58.8% (inactive),19.4% (inactive),,
Cc1ccc(S(=O)(=O)c2ccc([N+](=O)[O-])cn2)cc1,25.7% (inactive),-18.7% (inactive),-25.7% (inactive),-32.7% (inactive),13% (inactive),23.4% (inactive),,
COc1ccc(/C=C2\SC(=S)N(CCCC(=O)N3CCCCC3CCO)C2=O)cc1 (configuration not stated),20.9% (inactive),17.1% (inactive),4.91% (inactive),13.6% (inactive),61% (active),65.9% (active),,
Cc1[nH]nc2ncc(C(=O)c3ccccc3O)cc12,73.3% (active),43.9% (active),68.7% (active),48.9% (active),-2.08% (inactive),50.4% (active),,
Cc1nc2c(-c3ccc(Cl)cc3)cnn2c(N)c1-c1ccc(F)cc1,38% (inactive),24.5% (inactive),-12% (inactive),-6.2% (inactive),2.27% (inactive),53.7% (active),,
Nc1ncccc1C(=O)OCC(=O)N1CCN(S(=O)(=O)c2ccc(Cl)cc2)CC1,32.3% (inactive),22.3% (inactive),23.2% (inactive),20.6% (inactive),-4.99% (inactive),25.8% (inactive),,
COc1ccc(-c2cn[nH]c2-c2ccc(O)cc2O)cc1,67.1% (active),46.2% (active),53.9% (active),37.3% (active),-0.83% (inactive),50% (active),,
